# Experiments:
# Experiment in all cases: DAPPL (digital affinity profiling via proximity ligation, sequencing); 10 mM Tris-HCl pH 7.5, 50 mM NaCl, 1 mM DTT, 4% glycerol, room temperature, 30 min; GST-TFs on glutathione beads, 16-mer random dsDNA library, 0.1% formaldehyde crosslink after washing; high values mean tight binding
# FLI1 = molecular target: T1, FLI1 (Homo sapiens, UniProt Q01543 1-452); settings: protein: recombinant; tags: N-terminal GST; dsDNA, one strand shown
# T1 sequence: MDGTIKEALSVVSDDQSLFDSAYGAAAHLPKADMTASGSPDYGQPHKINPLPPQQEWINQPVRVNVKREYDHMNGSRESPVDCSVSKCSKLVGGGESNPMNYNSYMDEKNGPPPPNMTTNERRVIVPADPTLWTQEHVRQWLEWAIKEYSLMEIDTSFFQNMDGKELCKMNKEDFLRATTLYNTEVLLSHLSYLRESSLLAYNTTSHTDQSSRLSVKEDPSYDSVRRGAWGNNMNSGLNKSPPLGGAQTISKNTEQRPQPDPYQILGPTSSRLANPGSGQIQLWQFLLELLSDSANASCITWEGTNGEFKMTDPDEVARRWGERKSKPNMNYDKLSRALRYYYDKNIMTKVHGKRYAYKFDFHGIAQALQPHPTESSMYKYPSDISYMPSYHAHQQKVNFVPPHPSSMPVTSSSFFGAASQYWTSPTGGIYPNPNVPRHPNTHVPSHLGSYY
# Procedure, shortened: (§1)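 In yeast, human transcription factors were expressed with a GST fusion, then pulled down on glutathione beads and given DNA barcodes. Pooled with a tag-only sample, they were exposed to 200 nmole of a 16-mer random double-stranded DNA library (Tris/NaCl/DTT/glycerol buffer, room temperature, 30 min), washed, crosslinked with 0.1% formaldehyde, proximity-ligated using BsaI/T4 ligase for 1 h at 37 °C, PCR-amplified and read on an Illumina NextSeq500. Each hexamer's frequency of reads for a factor, divided by the matching frequency for the tag-only sample, gives the binding signal.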
# ELK1 = molecular target: T2, ELK1 (Homo sapiens, UniProt P19419 1-428); settings: protein: recombinant; tags: N-terminal GST; dsDNA, one strand shown
# T2 sequence: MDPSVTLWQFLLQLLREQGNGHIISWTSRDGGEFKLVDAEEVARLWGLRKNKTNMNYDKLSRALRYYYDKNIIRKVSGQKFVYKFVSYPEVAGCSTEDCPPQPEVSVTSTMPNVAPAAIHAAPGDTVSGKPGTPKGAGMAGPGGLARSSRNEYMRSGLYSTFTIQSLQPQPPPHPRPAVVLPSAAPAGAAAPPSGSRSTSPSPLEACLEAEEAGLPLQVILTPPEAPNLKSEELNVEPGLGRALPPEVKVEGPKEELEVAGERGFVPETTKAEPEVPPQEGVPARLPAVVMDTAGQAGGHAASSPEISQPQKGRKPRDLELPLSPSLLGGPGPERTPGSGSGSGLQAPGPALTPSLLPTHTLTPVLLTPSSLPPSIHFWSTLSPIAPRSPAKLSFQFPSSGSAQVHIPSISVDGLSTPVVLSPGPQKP
# Procedure, shortened: as §1
# GABPA = molecular target: T3, GABPA (Homo sapiens, UniProt Q06546 1-454); settings: protein: recombinant; tags: N-terminal GST; dsDNA, one strand shown
# T3 sequence: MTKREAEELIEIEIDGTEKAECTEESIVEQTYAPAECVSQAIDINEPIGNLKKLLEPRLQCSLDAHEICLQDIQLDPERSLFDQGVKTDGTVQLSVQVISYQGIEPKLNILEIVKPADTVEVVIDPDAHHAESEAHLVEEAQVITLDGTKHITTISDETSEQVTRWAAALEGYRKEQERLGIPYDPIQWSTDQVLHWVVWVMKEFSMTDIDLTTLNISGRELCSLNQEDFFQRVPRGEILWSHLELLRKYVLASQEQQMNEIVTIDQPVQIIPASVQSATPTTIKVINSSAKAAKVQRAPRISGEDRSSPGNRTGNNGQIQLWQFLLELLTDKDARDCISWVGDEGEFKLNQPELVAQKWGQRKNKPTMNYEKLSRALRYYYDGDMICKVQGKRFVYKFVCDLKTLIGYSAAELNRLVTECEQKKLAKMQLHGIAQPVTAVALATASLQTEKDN
# Procedure, shortened: as §1
# ERG = molecular target: T4, ERG (Homo sapiens, UniProt P11308 1-479); settings: protein: recombinant; tags: N-terminal GST; dsDNA, one strand shown
# T4 sequence: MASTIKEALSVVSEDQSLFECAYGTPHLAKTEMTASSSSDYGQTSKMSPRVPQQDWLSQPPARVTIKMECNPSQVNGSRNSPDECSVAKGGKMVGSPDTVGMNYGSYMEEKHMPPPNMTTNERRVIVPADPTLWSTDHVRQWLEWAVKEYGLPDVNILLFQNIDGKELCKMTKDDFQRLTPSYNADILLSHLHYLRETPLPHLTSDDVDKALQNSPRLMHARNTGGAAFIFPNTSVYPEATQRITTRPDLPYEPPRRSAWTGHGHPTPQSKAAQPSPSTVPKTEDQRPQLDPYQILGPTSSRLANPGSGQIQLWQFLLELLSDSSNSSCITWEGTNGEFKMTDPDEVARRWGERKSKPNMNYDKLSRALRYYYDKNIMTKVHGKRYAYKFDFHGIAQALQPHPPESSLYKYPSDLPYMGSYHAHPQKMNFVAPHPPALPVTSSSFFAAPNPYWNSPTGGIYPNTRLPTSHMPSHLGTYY
# Procedure, shortened: as §1
# ELF1 = ELF1 (Homo sapiens, UniProt P32519 1-619); settings: protein: recombinant; tags: N-terminal GST; dsDNA, one strand shown
# Chain of ELF1 (P32519 whole entry): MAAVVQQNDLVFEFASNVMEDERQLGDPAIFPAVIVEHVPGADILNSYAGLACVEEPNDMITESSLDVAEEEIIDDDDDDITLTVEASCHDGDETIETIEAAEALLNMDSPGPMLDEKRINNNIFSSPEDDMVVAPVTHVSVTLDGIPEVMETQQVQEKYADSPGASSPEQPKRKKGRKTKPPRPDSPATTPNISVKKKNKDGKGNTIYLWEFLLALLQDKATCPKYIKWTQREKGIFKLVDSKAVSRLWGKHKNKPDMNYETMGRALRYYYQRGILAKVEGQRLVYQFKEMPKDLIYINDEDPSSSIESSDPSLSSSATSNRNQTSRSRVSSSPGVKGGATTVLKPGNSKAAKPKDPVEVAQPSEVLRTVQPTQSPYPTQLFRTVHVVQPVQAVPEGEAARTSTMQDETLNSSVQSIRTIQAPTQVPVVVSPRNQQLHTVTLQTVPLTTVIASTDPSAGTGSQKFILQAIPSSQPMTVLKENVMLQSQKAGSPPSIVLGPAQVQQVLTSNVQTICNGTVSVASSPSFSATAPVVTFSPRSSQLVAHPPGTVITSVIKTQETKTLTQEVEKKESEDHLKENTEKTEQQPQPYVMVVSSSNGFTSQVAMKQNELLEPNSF
# Procedure, shortened: as §1
# EHF = molecular target: T5, EHF (Homo sapiens, UniProt Q9NZC4 1-300); settings: protein: recombinant; tags: N-terminal GST; dsDNA, one strand shown
# T5 sequence: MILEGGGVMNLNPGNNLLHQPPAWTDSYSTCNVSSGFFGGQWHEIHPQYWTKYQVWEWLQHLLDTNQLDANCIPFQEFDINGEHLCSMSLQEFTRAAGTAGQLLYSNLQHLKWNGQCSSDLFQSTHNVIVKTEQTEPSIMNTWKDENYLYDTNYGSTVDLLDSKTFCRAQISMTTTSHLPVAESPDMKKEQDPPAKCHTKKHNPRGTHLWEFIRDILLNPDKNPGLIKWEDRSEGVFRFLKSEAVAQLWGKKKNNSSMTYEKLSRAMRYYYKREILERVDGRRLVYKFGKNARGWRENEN
# Procedure, shortened: as §1
# SPI1 = SPI1 (Homo sapiens, UniProt P17947 1-270); settings: protein: recombinant; tags: N-terminal GST; dsDNA, one strand shown
# Procedure, shortened: as §1
# SPIB = SPIB (Homo sapiens, UniProt Q01892 1-262); settings: protein: recombinant; tags: N-terminal GST; dsDNA, one strand shown
# Chain of SPIB (Q01892 whole entry): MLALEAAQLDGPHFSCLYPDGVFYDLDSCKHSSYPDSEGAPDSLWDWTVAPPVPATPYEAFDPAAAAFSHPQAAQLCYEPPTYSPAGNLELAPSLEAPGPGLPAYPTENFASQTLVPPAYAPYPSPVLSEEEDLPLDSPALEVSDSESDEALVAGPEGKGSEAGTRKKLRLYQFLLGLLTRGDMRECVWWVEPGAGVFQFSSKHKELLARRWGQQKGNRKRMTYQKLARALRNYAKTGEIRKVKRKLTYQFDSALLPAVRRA
# Procedure, shortened: as §1
# ELK3 = molecular target: T6, ELK3 (Homo sapiens, UniProt P41970 1-407); settings: protein: recombinant; tags: N-terminal GST; dsDNA, one strand shown
# T6 sequence: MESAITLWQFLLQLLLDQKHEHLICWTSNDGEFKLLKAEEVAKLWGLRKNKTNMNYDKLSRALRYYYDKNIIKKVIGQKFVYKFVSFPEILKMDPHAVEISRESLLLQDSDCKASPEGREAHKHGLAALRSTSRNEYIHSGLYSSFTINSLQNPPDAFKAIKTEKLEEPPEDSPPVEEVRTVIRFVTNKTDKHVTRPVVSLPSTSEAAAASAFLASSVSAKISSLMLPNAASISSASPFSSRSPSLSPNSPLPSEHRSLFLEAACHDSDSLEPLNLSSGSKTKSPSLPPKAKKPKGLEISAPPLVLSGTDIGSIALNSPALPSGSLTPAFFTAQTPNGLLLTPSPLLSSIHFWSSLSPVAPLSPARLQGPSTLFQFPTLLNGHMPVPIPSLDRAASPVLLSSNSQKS
# Procedure, shortened: as §1
# FEV = molecular target: T7, FEV (Homo sapiens, UniProt Q99581 1-238); settings: protein: recombinant; tags: N-terminal GST; dsDNA, one strand shown
# T7 sequence: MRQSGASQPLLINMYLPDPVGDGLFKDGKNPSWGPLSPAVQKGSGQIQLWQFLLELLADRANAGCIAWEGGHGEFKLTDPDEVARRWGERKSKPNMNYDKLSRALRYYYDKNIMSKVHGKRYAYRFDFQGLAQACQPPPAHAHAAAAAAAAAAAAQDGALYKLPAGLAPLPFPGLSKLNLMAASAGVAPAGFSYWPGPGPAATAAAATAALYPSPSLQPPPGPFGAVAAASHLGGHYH
# Procedure, shortened: as §1
# ETV5 = ETV5 (Homo sapiens, UniProt P41161 1-510); settings: protein: recombinant; tags: N-terminal GST; dsDNA, one strand shown
# Chain of ETV5 (P41161 whole entry): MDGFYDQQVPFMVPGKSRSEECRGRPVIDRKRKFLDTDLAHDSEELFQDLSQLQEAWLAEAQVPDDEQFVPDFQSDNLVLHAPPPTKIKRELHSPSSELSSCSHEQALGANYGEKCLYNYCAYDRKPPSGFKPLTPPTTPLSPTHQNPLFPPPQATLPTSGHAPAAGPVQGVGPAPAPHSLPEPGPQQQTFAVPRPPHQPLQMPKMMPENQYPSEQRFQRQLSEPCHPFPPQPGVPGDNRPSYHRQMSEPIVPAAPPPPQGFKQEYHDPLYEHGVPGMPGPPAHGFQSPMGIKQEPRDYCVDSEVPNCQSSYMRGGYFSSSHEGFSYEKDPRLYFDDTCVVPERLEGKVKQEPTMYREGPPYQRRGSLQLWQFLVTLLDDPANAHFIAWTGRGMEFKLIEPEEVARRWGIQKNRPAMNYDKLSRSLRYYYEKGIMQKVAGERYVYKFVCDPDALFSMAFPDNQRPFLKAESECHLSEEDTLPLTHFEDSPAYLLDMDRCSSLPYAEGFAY
# Procedure, shortened: as §1
# HSF1 = HSF1 (Homo sapiens, UniProt Q00613 1-529); settings: protein: recombinant; tags: N-terminal GST; chain copies: 3; dsDNA, one strand shown
# Chain of HSF1 (Q00613 whole entry): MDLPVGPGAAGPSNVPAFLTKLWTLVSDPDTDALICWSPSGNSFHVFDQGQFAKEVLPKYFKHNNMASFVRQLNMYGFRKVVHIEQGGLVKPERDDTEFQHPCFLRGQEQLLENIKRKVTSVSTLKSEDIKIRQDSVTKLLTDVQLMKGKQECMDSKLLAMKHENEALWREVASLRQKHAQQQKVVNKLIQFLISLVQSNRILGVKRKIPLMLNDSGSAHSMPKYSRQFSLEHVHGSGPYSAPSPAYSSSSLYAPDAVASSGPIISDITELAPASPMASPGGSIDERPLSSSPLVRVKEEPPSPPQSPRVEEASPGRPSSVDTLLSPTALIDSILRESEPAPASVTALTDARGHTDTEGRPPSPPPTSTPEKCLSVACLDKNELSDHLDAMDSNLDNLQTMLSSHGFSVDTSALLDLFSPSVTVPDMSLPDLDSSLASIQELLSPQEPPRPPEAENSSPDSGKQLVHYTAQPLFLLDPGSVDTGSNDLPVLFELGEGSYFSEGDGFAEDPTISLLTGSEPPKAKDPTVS
# Procedure, shortened: as §1
# SPIC = molecular target: T8, SPIC (Homo sapiens, UniProt Q8N5J4 1-248); settings: protein: recombinant; tags: N-terminal GST; dsDNA, one strand shown
# T8 sequence: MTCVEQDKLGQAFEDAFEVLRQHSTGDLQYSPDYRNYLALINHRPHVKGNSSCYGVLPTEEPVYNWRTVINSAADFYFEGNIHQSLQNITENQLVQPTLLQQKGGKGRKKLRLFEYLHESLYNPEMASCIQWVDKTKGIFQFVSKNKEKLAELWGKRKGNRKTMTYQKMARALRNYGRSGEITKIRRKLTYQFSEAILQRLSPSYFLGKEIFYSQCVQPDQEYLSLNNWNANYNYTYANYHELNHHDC
# Procedure, shortened: as §1
# ELF4 = ELF4 (Homo sapiens, UniProt Q99607 1-663); settings: protein: recombinant; tags: N-terminal GST; dsDNA, one strand shown
# Chain of ELF4 (Q99607 whole entry): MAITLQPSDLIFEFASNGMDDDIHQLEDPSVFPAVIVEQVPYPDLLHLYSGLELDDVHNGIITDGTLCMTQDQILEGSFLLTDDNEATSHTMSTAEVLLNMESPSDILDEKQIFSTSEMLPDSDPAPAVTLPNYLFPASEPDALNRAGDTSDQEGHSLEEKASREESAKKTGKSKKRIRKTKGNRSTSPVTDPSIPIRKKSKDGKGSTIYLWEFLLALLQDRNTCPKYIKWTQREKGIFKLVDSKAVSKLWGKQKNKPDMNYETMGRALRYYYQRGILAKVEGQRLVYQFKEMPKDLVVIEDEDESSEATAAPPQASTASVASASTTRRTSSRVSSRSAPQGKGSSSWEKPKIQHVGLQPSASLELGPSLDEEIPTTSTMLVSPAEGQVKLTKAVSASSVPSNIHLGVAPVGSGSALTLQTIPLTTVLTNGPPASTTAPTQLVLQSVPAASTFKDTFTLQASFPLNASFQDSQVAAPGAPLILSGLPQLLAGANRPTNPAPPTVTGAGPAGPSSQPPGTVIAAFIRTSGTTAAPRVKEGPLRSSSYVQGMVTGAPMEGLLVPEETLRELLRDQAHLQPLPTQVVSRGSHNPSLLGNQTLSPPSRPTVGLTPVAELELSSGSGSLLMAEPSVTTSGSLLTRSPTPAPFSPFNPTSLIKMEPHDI
# Procedure, shortened: as §1
# ELK4 = molecular target: T9, ELK4 (Homo sapiens, UniProt P28324-2 1-405); settings: protein: recombinant; tags: N-terminal GST; dsDNA, one strand shown
# T9 sequence: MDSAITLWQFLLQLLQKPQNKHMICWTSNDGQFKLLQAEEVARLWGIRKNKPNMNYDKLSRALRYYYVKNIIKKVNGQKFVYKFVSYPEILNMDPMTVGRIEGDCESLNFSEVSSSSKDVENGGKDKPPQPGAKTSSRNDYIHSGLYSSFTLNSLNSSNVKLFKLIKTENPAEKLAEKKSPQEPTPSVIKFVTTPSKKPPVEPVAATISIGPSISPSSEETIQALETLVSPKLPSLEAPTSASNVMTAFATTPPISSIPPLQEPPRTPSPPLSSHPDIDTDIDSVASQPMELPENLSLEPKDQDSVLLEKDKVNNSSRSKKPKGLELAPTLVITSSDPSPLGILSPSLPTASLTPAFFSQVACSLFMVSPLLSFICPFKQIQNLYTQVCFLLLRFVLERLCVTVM
# Procedure, shortened: as §1
# ETV2 = molecular target: T10, ETV2 (Homo sapiens, UniProt O00321 1-342); settings: protein: recombinant; tags: N-terminal GST; dsDNA, one strand shown
# T10 sequence: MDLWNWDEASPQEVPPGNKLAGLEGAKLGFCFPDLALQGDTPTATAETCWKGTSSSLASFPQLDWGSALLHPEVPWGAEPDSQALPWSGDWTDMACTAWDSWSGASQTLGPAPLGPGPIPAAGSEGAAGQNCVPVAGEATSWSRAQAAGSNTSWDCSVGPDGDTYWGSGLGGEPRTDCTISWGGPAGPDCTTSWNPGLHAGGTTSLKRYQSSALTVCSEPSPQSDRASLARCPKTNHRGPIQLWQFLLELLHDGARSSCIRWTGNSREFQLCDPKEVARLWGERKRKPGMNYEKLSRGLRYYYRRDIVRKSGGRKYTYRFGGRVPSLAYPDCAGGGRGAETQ
# Procedure, shortened: as §1
# ELF3 = molecular target: T11, ELF3 (Homo sapiens, UniProt P78545 1-371); settings: protein: recombinant; tags: N-terminal GST; dsDNA, one strand shown
# T11 sequence: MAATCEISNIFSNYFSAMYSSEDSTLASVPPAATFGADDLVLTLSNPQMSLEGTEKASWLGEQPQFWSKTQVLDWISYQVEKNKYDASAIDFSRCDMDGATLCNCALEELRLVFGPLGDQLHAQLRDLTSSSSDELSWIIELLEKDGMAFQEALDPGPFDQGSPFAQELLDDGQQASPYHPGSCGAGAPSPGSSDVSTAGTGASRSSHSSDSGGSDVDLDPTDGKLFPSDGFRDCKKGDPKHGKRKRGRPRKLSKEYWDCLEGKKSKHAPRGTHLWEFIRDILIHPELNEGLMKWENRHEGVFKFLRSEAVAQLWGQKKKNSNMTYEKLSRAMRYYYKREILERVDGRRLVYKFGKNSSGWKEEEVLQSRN
# Procedure, shortened: as §1
# CRX = CRX (Homo sapiens, UniProt O43186 1-299); settings: protein: recombinant; tags: N-terminal GST; dsDNA, one strand shown
# Chain of CRX (O43186 whole entry): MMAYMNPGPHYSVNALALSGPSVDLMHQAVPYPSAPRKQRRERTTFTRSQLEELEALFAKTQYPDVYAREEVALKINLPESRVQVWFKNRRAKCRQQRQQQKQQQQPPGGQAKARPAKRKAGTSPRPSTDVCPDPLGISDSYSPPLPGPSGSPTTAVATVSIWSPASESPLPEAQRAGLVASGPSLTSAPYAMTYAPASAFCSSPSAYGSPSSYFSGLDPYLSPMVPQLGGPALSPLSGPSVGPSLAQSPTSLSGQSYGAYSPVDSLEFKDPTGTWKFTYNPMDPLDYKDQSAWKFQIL
# Procedure, shortened: as §1
# ETV1 = ETV1 (Homo sapiens, UniProt P50549 1-477); settings: protein: recombinant; tags: N-terminal GST; dsDNA, one strand shown
# Chain of ETV1 (P50549 whole entry): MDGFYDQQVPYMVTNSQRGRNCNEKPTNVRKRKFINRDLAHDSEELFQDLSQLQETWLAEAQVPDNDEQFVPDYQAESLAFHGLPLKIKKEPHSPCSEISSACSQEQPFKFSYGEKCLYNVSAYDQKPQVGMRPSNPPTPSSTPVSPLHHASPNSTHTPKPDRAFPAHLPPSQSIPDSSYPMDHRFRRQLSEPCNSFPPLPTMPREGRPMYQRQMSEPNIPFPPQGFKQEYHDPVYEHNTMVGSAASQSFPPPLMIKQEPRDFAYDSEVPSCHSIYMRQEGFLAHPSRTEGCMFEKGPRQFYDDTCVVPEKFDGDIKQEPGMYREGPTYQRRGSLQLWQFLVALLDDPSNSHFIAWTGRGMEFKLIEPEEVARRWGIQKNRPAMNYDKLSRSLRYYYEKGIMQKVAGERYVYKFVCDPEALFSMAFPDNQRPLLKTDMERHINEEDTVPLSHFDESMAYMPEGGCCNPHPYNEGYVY
# Procedure, shortened: as §1
sequence,measurement,setting,value
AATACT,binding signal,FLI1,"1.16 fold enrichment (6-mer frequency, TF over GST control)"
same,binding signal,ELK1,"1.19 fold enrichment (6-mer frequency, TF over GST control)"
same,binding signal,GABPA,"1.23 fold enrichment (6-mer frequency, TF over GST control)"
same,binding signal,ERG,"1.22 fold enrichment (6-mer frequency, TF over GST control)"
same,binding signal,ELF1,"1.29 fold enrichment (6-mer frequency, TF over GST control)"
same,binding signal,EHF,"1.24 fold enrichment (6-mer frequency, TF over GST control)"
same,binding signal,SPI1,"1.21 fold enrichment (6-mer frequency, TF over GST control)"
same,binding signal,SPIB,"1.14 fold enrichment (6-mer frequency, TF over GST control)"
same,binding signal,ELK3,"1.23 fold enrichment (6-mer frequency, TF over GST control)"
same,binding signal,FEV,"1.21 fold enrichment (6-mer frequency, TF over GST control)"
same,binding signal,ETV5,"1.27 fold enrichment (6-mer frequency, TF over GST control)"
same,binding signal,HSF1,"1.34 fold enrichment (6-mer frequency, TF over GST control)"
same,binding signal,SPIC,"1.25 fold enrichment (6-mer frequency, TF over GST control)"
same,binding signal,ELF4,"1.16 fold enrichment (6-mer frequency, TF over GST control)"
same,binding signal,ELK4,"1.24 fold enrichment (6-mer frequency, TF over GST control)"
same,binding signal,ETV2,"1.36 fold enrichment (6-mer frequency, TF over GST control)"
same,binding signal,ELF3,"1.26 fold enrichment (6-mer frequency, TF over GST control)"
same,binding signal,CRX,"1.47 fold enrichment (6-mer frequency, TF over GST control)"
same,binding signal,ETV1,"1.26 fold enrichment (6-mer frequency, TF over GST control)"

# — article PMC7862700, “An all-to-all approach to the identification of sequence-specific readers for epigenetic DNA modifications on cytosine”
